Screening results as filed in PubChem.
Hits are enriched below; roughly 3.6% of the tested compounds scored in any of these assays.
Mm-Cpn inhibitor = M. maripaludis TRiC chaperonin inhibition. 330,000 tested, 0.031% active. Potency, µM (doses to about 76.9 µM), hits mostly inhibitors. purified Mm-Cpn ATPase, ADP Transcreener TR-FRET; also: nearly all actives have a fitted effect of over 80% in size
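ATPase turnover read by TR-FRET ADP competition (Eu cryptate antibody/ADP-d2, 665/590 nm): 10uM ATP final, 25nM Mm-CPN final, 30 min 37degC after 10-min compound preincubation, pH 7.4 Tris/KCl/MgCl2/DTT buffer.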
ClpP mod = qHTS Assay for Activators of ClpP | 340,000 tested, 1.9% active | AID 651965, 2013 | purified B. subtilis ClpP, FRET peptide cleavage, 20 min | Potency, µM (series often up to 57.5 µM) | ATP-dependent Clp protease proteolytic subunit (Bacillus subtilis (strain 168)), P80244; active = well fitted falling curve with a large enough effect; inconclusive = small, poorly fitted or top-dose-only effect; inactive = no such curve, though single readings can be large or run the other way; also: the source files actives as falling curves though it sought activators and does not explain the sign; nearly all actives have a fitted effect of over 65% in size
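Buffer: 100 mM Tris/HCl pH8, 100 mM KCl, 0.05% low protease BSA, 2.5% glycerol, 0.01% Tween-20. ClpP 10 microg/mL final; 20 min RT; delta FRET normalized to ADEP and DMSO controls.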
FUS suppressor = FUS proteinopathy suppression in yeast | Potency, µM (highest dose often 76.6 µM), most hits filed as activators | AID 1347120 | 390,000 tested, 0.24% active | S. cerevisiae FUS-expressing, growth rescue, OD600, 24 h; also: nearly all actives have a fitted effect of over 55% in size
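S. cerevisiae expressing FUS from galactose induction served as the toxicity model. Growth after 24hr at 30C, read as absorbance at 600 nm, indicates suppression of toxicity; compounds dosed at several concentrations.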
Abeta rescue = A-beta toxicity reversal in yeast; yeast expressing A-beta42, growth rescue, OD600, 48 h; response scale: 0% DMSO, 100% iron-clioquinol control; Potency, µM (titrated, usually from 46.1 µM), usual class: activators; 410,000 tested, 0.063% active; also: nearly all actives have a fitted effect of over 55% in size
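Yeast growth medium received pinned compounds, then yeast cells expressing toxic A-beta were added; plates incubated at 30 C for 48 hr. Growth read as absorbance at 600 nm, normalized to DMSO and equimolar FeCl3 plus clioquinol controls.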
TDP-43 yeast inh = rescues yeast growth from TDP-43 toxicity; Potency, µM (series often up to 46.1 µM), hits mostly activators; 410,000 tested, 1.8% active; TDP-43 expressing yeast growth rescue, BacTiter-Glo, 24 h; also: nearly all actives have a fitted effect of over 50% in size
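Cell-based yeast growth screen: TDP-43 expression induced in galactose, inoculum OD600=0.02 after raffinose pregrowth to mid-log. Read-out BacTiter-Glo luminescence at 24 hr, 30 deg C; inhibition of toxicity seen as signal increase.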
aSyn yeast inh = alpha-synuclein toxicity inhibition in yeast. Yeast expressing alpha-synuclein, growth rescue, BacTiter-Glo, 24 h. Potency, µM (top dose mostly 46.1 µM), usual class: activators. 370,000 tested, 0.14% active; also: nearly all actives have a fitted effect of over 65% in size
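Readout is rescue of growth in alpha-synuclein-expressing yeast, so inhibitors of toxicity appear as activators. Growth after 24 hr at 30 deg C in galactose medium is quantified by luminescence.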
Numbers stand for hits; i = inactive; ? = inconclusive; nt = not tested or not shown; [ ] = dose if it differs, or a comment. Unless noted, calls follow the shape of the dose curve; as a rule, active = well fitted curve in the direction sought with a large enough effect; inconclusive = small, poorly fitted or top-dose-only effect, or another doubt; inactive = no such curve, though single readings can be large; an effect the other way counts as inactive or inconclusive.

SMILES	Mm-Cpn inhibitor	ClpP mod	FUS suppressor	Abeta rescue	TDP-43 yeast inh	aSyn yeast inh
N#C/C(=C/c1cn(-c2ccccc2)nc1-c1cccc(OCc2ccccc2)c1)C(=O)NCCCn1ccnc1	i	?	nt	i	i	i
CC(C)(C)c1cc(C(=O)NNc2cc(C(F)(F)F)ccc2Cl)n(Cc2ccccc2)n1	i	3.2µM	i	i	i	i
Cc1cc(N2CCOCC2)nc2ccc(NC(=O)C3CCC(C)CC3)cc12 (centres undefined)	i	14µM	i	i	i	i
CC(C)c1ccc(NC(=O)Cn2cc(S(=O)(=O)N3CCN(c4ccccc4F)CC3)c3ccccc3c2=O)cc1	nt	i	i	i	i	nt
Clc1cccc(-c2cc3nc4c(c(N5CCN(c6cnccn6)CC5)n3n2)CCCC4)c1	i	10µM	i	i[9.22 µM]	i	i
Cc1c(NC(=O)c2cc3ccccc3o2)cccc1-c1nc2ccccc2o1	nt	i	i	i	i	nt
CCNc1nc(N2CCCN(C)CC2)nc2cc(OC)c(OC)cc12	nt	i	nt	nt	nt	i
CCCc1cc(-c2nc(N)ncc2-c2csc(C)n2)c(O)cc1OC	i	i	i	i	13µM	i
Clc1ccccc1-c1nnc2sc(-c3ccc4c(c3)OCO4)nn12	i	32µM	i	i	i	i
COc1ccc2c(c1)CC/C2=N\OC(=O)c1cccc(C)c1	i	i	nt	i	5.01µM	i
CCOc1ccccc1NC(=O)c1sc2nc(-c3ccc(OC)cc3)ccc2c1N	nt	i	i	i	i	nt
O=C1Nc2ccccc2C(=O)N2CCCCC12 (centres undefined)	i	i	i	i	i	i
COc1ccc(CCNC(=O)c2oc3ccc(OC)cc3c2C)cc1	i	i	i	i	4µM	i
c1coc(-c2ccc3ncnc(NCc4cccs4)c3c2)c1	i	nt	nt	nt	nt	nt
Cc1ccc(NC(=S)NC(=O)C2CCC2)cc1C	i	i	i	?	?	i
CCNC(=O)C(=O)Nc1ccc2c(c1)N(S(=O)(=O)c1cccs1)CCC2	i	i	i	i	?	i
CCc1ccc(Oc2c(C(F)(F)F)oc3c(CN4CCN(C)CC4)c(O)ccc3c2=O)cc1	nt	i	i	i	i	i
CC(C(=O)N1CCCCC1)n1ncn2cccc2c1=O (centres undefined)	i	28µM	i	i	i	i
COc1ccc(-c2c(-c3cc(OC)cc(OC)c3)sc3ccc(OC)cc23)cc1	?	17.8µM	i	i	i	i
CC1CC(C)CN(C(=O)CSCC(=O)Nc2nc(-c3cccs3)cs2)C1 (centres undefined)	i	i	i	i	i	i
CC(=O)c1cc2ccc(O)cc2oc1=O	i	i	i	i	i	i
CC(C)N(C(=O)COC(=O)c1cc(Cl)cc(Cl)c1N)C(C)C	i	16µM	i	i	i	i
CCC1CCCCN1C(=O)Cn1c(=O)n(CCCCCC(=O)NCc2ccc(F)cc2)c(=O)c2sccc21 (centres undefined)	nt	i	?	i	i	nt
O=c1cc(O)c2ccc(O)cc2o1	nt	i	i	i	14µM	?
Cc1cc(C)c2nc(NNC(=O)c3ccc(S(=O)(=O)N4CCCCC4)cc3)sc2c1	i	i	?	i	6.3µM	i
SMILES	Mm-Cpn inhibitor	ClpP mod	FUS suppressor	Abeta rescue	TDP-43 yeast inh	aSyn yeast inh
COc1cc2c(cc1OC)C1=NC(=O)CN1C(SCc1ccc(C)cc1)=N2	i	20µM	i	i	i	i
CCOc1ccc(NC(=O)N(C)CCc2c(C)nn(C)c2C)cc1	nt	i	i	i	i	nt
O=C(CCCCCN1CCN(c2ccccc2-c2ccccc2)CC1)NC1CCCc2ccccc21 (centres undefined)	nt	nt	nt	nt	nt	i
CCOC(=O)Cn1c(=O)n(CC2CCCO2)c2nc(-c3c(F)cccc3Cl)nc(C(N)=O)c21 (centres undefined)	nt	i	i	i	i	i
Cc1ccc(N2C(=O)CC(Sc3ccccc3C(=O)O)C2=O)cc1 (centres undefined)	i	i	nt	i	?	i
O=C(Nc1ccc(Br)cn1)c1cccc2ccccc12	nt	25µM	i	i	i	i
CCOc1ccc(NC(=O)c2cc(S(=O)(=O)NC3CCCCCC3)ccc2F)cc1	nt	i	i	i	13µM	nt
O=C(O)CC(C(=O)O)c1cn(Cc2ccccc2)c2ccccc12 (centres undefined)	i	28µM	i	?	i	i
C[C@H]1O[C@@H](n2cc(F)c(=O)[nH]c2=O)[C@H](O)[C@H]1O	nt	nt	nt	nt	nt	i
CSc1nnc(NC(=O)c2nc(S(=O)(=O)Cc3ccccc3F)ncc2Cl)s1	i	nt	i	i	i	i
Cn1c(SCC(=O)NCc2ccco2)nnc1-c1ccc(NC(=O)c2ccccc2)cc1	nt	i	nt	nt	nt	i
COC(=O)c1cccc(NC(=O)c2cccnc2)c1	i	14µM	nt	i	i	i
C=CCn1cc(-c2ccc(Cl)cc2)cc(C#N)c1=O	i	31.6µM	i	i	i	i
O=C(c1cnn2c1NC(=C1CC1)C=C2C(F)F)N1CCc2ccccc21	nt	i	nt	nt	nt	i
Cc1ccc(CNC(=O)Cn2c(-c3cccs3)cc3cc(Cl)ccc32)cc1	nt	?	i	i	i	nt
COc1cc(NC(=O)c2cc(Cl)ccc2Cl)ccc1-c1cc2ccccc2oc1=O	i	28.2µM	i	i	i	i
COc1ccc(-c2nc3c(c(=O)[nH]c(=O)n3Cc3ccccc3)n2Cc2ccccc2)cc1	i	28.2µM	i	i	i	i
Cc1ccc(C)c(NC(=O)c2cc(S(=O)(=O)NCCC3=CCCCC3)ccc2F)c1	nt	i	i	i	i	nt
CC1=C(C(=O)N2CCOCC2)CC(CC(=O)NC2CC2)C(=O)N1Cc1ccc(C(C)(C)C)cc1 (centres undefined)	nt	i	i	i	i	i
O=C(c1cc(Cl)ccc1F)N1CCCC(c2nc(-c3cccs3)no2)C1 (centres undefined)	nt	nt	i	nt	nt	nt
CC(C)c1ccc(Nc2n[nH]c(=S)s2)cc1	nt	i	i	i	14.1µM	i
Cc1cc(N2CCN(c3ccccc3)CC2)nc(-c2ccccc2O)n1	i	?	i	i	17.8µM	i
CCOC(=O)C1=C(C)Nc2sc(C(=O)c3ccc(F)cc3)c(N)c2C1c1ccc(C(=O)OC)cc1 (centres undefined)	i	i	nt	i	i	i
CC1=C(C(=O)Nc2cccnc2)C(c2cccc(Br)c2)n2nc(SCc3ccccc3)nc2N1 (centres undefined)	nt	i	i	i	i	nt
COC(=O)c1c(-c2ccc(SC)cc2)sc2ccccc12	?	i	i	i	i	i
CC(=O)Nc1cccc(Oc2nc(NC(C)C)nc3cc(-c4ccccc4)sc23)c1	nt	i	?	i	25µM	i
COc1cc(-c2nc(-c3ccc4c(c3)-c3ccccc3S4(=O)=O)c(-c3ccccc3)[nH]2)cc(OC)c1OC	i	i	i	i	i	i
CCOc1ccc(CNC(=O)c2cnc(SC)nc2C)cc1	nt	i	i	i	i	nt
O=C(Nc1ccc(Cl)c(Cl)c1)N1CCSCC1	i	i	i	i	13µM	i
